The results in this text go back to PubChem BioAssay (Tox21).

Where “and” joins values, the source holds several entries; their conditions need not be identical. Equal values may be shown once. Records with an inconclusive call do not appear. Some structures have more than one record in an assay (separate samples or runs), and their calls can disagree. Calls of active or inactive are those of the source. Unless noted, calls come from the whole dose curve; as a rule, active = well fitted curve in the direction sought with a large enough effect in the repeat runs; inconclusive = weak or mixed curves; inactive = no such curve, though single readings can be large; an effect the other way counts as inactive or inconclusive.

Assay [1] is described as follows: qHTS assay to test for compound auto fluorescence at 535 nm (green) in HEK293 cells (AID 720680). A general note: qHTS replaces the single test concentration by a dilution series.
Assay [2] in a line: qHTS assay to test for compound auto fluorescence at 460 nm (blue) in HEK293 cell free culture (AID 720681). The essentials: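 Compounds were added to cell-free DMEM with 10% FBS and fluorescence read directly. The blue channel used 405 nm excitation and 460 nm emission, with triamterene as the reference fluorophore.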
A short description of assay [3]: qHTS assay to test for compound auto fluorescence at 535 nm (green) in HEK293 cell free culture (AID 720682). The essentials:
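Compounds were pin-transferred into cell-free DMEM with 10% FBS, and green fluorescence was read at excitation 485 nm and emission 535 nm. Intensities were expressed as fluorescein-equivalent values.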

Assay [4] in a line: qHTS assay to test for compound auto fluorescence at 590 nm (red) in HEK293 cell free culture (AID 720683). Summed up: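 Cell-free wells of DMEM with 10% FBS received compound, and intrinsic fluorescence was read at excitation/emission 540/590 nm. Values expressed as equivalence to Rose Bengal sodium.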
The nature of assay [5]: qHTS assay to test for compound auto fluorescence at 590 nm (red) in HepG2 cell free culture (AID 720684). Summed up: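 Compounds are added to culture medium (MEM, 10% FBS) lacking cells, then fluorescence is read at excitation 540 nm, emission 590 nm, with Rose Bengal sodium as the equivalency standard.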
Assay [6] can be described thus: qHTS assay to test for compound auto fluorescence at 460 nm (blue) in HepG2 cell free culture (AID 720685). Summed up:
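Compound (23 nL) or DMSO pinned into cell-free MEM with 10% FBS; blue fluorescence read at 405/460 nm excitation/emission, expressed as auto-fluorescence equivalency to triamterene.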

Assay [7] in a line: qHTS assay to test for compound auto fluorescence at 535 nm (green) in HepG2 cell free culture (AID 720686).
A short description of assay [8]: qHTS assay to test for compound auto fluorescence at 460 nm (blue) in HepG2 cells (AID 720687). The essentials: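 HepG2 cells in MEM with 10% FBS, attached overnight at 37 C, were exposed to compound or DMSO for 1 hr at 37 C, 5% CO2. Blue fluorescence was read at 405/460 nm, with triamterene as reference fluorophore.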
Assay [9] is described as follows: qHTS assay to identify small molecule antagonists of the glucocorticoid receptor (GR) signaling pathway - cell viability counter screen (AID 720693). Note: nearly all actives have a fitted effect of over 55% in size.
A short description of assay [10]: qHTS assay for identifying genotoxic compounds that show differential cytotoxicity against isogenic chicken DT40 cell lines with known DNA damage response pathways - wild type cell line (AID 743012). Note: nearly all actives have a fitted effect of over 60% in size. Note: potency is the fitted concentration of half-maximal effect. The essentials: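 Wild type DT40, 300 cells/well, ~0.5 h settle at 37 C/5% CO2; compounds in DMSO added by pintool; 40 h at 37 C/5% CO2; CellTiter-Glo, 30 min RT; luminescence.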

The nature of assay [11]: qHTS assay to identify small molecule antagonists of the androgen receptor (AR) signaling pathway - cell viability counter screen (AID 743033; note: nearly all actives have a fitted effect of over 45% in size).
For assay [12], the target named is Androgen receptor (Homo sapiens) (UniProt P10275). Briefly: qHTS assay to identify small molecule agonists of the androgen receptor (AR) signaling pathway using the MDA cell line (AID 743040; note: nearly all actives have a fitted effect of over 20% in size). Summed up:
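Human breast carcinoma MDA-kb2 reporter cells (MMTV-luc, AR/GR elements) were treated for 16 h at 37C in 0% CO2 following a 5 h settling period. Signal was quantified by ONE-Glo luminescence.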

Assay [13] shares this target. Briefly: qHTS assay to identify small molecule antagonists of the androgen receptor (AR) signaling pathway using the MDA cell line (AID 743042; note: nearly all actives have a fitted effect of over 55% in size). The essentials:
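MDA-kb2 breast carcinoma cells carrying MMTV-luciferase (AR/GR responsive) were co-treated with compounds and the agonist R1881 for 16 h at 37C. Inhibition read as ONE-Glo luminescence; CellTiter-Fluor fluorescence measured in parallel for cytotoxicity.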

Assay [14] in a line: qHTS assay for identifying genotoxic compounds that show differential cytotoxicity against isogenic chicken DT40 cell lines with known DNA damage response pathways - Rev3 mutant cell line (AID 743014). Note: nearly all actives have a fitted effect of over 55% in size. Note: potency is the fitted concentration of half-maximal effect.
Assay [15] is described as follows: qHTS assay to identify small molecule antagonists of the androgen receptor (AR) signaling pathway using the MDA cell line - cell viability counter screen (AID 743041; note: nearly all actives have a fitted effect of over 45% in size). Summed up: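 Same-well cytotoxicity was assessed by CellTiter-Fluor in MDA-kb2 AR-luc cells after 16 h of compound treatment under R1881 agonism.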
Assay [16] in a line: qHTS assay for identifying genotoxic compounds that show differential cytotoxicity against isogenic chicken DT40 cell lines with known DNA damage response pathways - Rad54/Ku70 mutant cell line (AID 743015). Note: nearly all actives have a fitted effect of over 60% in size. Note: potency is the fitted concentration of half-maximal effect.
The target of assay [17] is Glucocorticoid receptor (Homo sapiens) (UniProt P04150). Briefly: qHTS assay to identify small molecule agonists of the glucocorticoid receptor (GR) signaling pathway (AID 720691; active = well fitted activation curve with a large enough effect in the signal ratio in the repeat runs, not every such curve was filed as active; the % refers to the signal ratio). The essentials:
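Fluorescence intensity from LiveBLAzer B/G FRET substrate (2 h, room temperature) reports beta-lactamase expression driven by the glucocorticoid response element in GR-bla HeLa cells after 18 h compound exposure at 37 C.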

For assay [18] the target is unchanged. Put plainly: qHTS assay to identify small molecule antagonists of the glucocorticoid receptor (GR) signaling pathway (AID 720692; active = well fitted inhibition curve with a large enough effect in the signal ratio in the repeat runs, not every such curve was filed as active; the % refers to the signal ratio). Summed up: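 HeLa GR-bla cells; cmpd + dex 5 nM final, 18 h 37 C; LiveBLAzer B/G FRET substrate 2 h RT; fluorescence intensity read. Antagonist mode, qHTS.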
For assay [19], the target named is Androgen receptor (Homo sapiens) (UniProt P10275). Briefly: qHTS assay to identify small molecule antagonists of the androgen receptor (AR) signaling pathway (AID 743035; active = well fitted inhibition curve with a large enough effect in the signal ratio in the repeat runs, not every such curve was filed as active; the % refers to the signal ratio). Summed up: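 Fluorescence from a beta-lactamase FRET substrate (LiveBLAzer B/G, 2 h, room temperature) measured inhibition of R1881-stimulated signaling in GeneBLAzer AR-UAS-bla HEK293 cells exposed to compound for 16 h at 37C.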

Assay [20] shares this target. Put plainly: qHTS assay to identify small molecule agonists of the androgen receptor (AR) signaling pathway (AID 743036; active = well fitted activation curve with a large enough effect in the signal ratio in the repeat runs, with a control signal flat, not every such curve was filed as active; the % refers to the signal ratio). Summed up: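 Activation was read as beta-lactamase FRET signal from LiveBLAzer B/G substrate, added for 2 h at room temperature. Before that, GeneBLAzer AR-UAS-bla GripTite (HEK293) cells had 16 h compound exposure at 37C.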

Chain of Glucocorticoid receptor (Homo sapiens) (P04150 whole entry, looked up): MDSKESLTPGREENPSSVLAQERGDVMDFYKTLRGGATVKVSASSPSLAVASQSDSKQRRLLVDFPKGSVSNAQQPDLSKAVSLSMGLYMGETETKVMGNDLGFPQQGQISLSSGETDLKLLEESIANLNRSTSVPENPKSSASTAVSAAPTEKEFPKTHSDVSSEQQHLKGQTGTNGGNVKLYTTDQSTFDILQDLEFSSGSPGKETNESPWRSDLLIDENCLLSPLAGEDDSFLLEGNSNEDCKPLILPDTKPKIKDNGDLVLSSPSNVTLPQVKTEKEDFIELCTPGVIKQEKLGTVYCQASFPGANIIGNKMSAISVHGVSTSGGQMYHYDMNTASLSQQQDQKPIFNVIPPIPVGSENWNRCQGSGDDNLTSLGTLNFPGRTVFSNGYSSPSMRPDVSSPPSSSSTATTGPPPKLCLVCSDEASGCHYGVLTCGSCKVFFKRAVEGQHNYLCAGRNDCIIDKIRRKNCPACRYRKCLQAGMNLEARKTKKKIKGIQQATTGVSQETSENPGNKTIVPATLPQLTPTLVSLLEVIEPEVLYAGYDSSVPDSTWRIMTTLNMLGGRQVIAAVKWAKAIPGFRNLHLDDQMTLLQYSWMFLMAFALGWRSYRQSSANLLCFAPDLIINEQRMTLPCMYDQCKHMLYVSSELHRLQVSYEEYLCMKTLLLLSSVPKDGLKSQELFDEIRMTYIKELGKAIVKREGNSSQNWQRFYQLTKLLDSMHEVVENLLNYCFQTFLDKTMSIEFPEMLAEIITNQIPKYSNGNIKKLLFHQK
Chain of Androgen receptor (Homo sapiens) (P10275 whole entry, looked up): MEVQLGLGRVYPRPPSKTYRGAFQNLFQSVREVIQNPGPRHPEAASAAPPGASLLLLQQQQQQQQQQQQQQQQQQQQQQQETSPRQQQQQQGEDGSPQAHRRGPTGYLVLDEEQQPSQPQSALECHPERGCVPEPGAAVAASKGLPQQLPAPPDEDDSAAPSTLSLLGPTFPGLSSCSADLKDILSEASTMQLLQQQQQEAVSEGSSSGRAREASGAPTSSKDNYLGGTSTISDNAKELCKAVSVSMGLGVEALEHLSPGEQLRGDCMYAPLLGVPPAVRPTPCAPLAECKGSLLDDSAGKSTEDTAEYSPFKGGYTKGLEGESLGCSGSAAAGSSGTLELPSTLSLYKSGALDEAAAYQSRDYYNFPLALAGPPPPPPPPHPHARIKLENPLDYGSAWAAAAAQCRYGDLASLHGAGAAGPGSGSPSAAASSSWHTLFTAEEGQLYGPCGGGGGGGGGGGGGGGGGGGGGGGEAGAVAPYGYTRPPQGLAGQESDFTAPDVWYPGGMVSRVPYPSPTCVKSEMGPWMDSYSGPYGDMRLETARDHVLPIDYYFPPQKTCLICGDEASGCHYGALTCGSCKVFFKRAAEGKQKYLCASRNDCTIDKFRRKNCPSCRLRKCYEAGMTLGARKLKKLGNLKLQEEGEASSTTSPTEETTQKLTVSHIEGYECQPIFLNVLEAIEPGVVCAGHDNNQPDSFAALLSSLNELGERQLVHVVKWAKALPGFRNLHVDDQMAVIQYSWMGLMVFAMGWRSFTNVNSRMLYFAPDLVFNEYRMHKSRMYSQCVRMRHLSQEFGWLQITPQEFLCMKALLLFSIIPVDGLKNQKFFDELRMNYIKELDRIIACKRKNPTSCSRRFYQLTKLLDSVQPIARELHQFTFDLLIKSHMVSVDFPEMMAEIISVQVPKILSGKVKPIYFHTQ

As for `Nc1c(Br)cc([N+](=O)[O-])cc1[N+](=O)[O-]`, the molecule was classed as inactive in assay [1], in assay [2], in assay [3], in assay [4], in assay [5] and in assay [6]. Also, the call in assay [7], in assay [8] and in [13] was inactive. The Potency entry in assay [9], in assay [10], in assay [11] and in [12] was “inactive” each time.

As to `CC1(C)CON(Cc2ccccc2Cl)C1=O`, the call in assay [1], in assay [2], in assay [3], in assay [4], in assay [5] and in [6] was inactive. Besides, the result in assay [7] and in assay [8] was inactive. Besides, the Potency entry in assay [9], in [11] and in [15] was “inactive” each time. In addition, the Potency in assay [14] is 68.6 µM (active).

Turning to `COP(=S)(OC)Oc1ccc(S(N)(=O)=O)cc1`, the molecule was called inactive in [1], in assay [2], in assay [3], in assay [4], in assay [5] and in [6]. Besides, the molecule was classed as inactive in [7] and in assay [8]. Besides, the Potency entry in assay [9], in assay [16], in [11] and in assay [15] was “inactive” each time.

Take `O=C(Nc1ccccc1)N(Cc1ccc(Cl)cc1)C1CCCC1`: the molecule was called inactive in assay [1], in assay [2], in [3], in [4], in assay [5] and in assay [6]. The molecule was classed as inactive in [7] and in assay [8]. Also, the Potency result in assay [9], in assay [11] and in assay [15] was “inactive” in each case. Also, the Potency is 0.611 µM (active) in assay [14] and 1.54 µM (active) in [16].

Regarding `ClCC(Cl)Cl`, the molecule was called inactive in assay [1], in assay [2], in [3], in [4], in assay [5] and in [6]. In addition, the molecule was classed as inactive in assay [7] and in [8]. Also, the Potency entry in assay [9], in [14], in assay [16], in [11] and in assay [15] was “inactive” throughout.

As for `CCOC(=O)/C=C(C)/C=C/C[C@@H](C)CCCC(C)C`, the call in assay [1], in assay [3], in assay [4], in assay [5], in assay [6] and in [7] was inactive. Moreover, the molecule was classed as inactive in assay [8] and in assay [17]. The Potency entry in assay [18], in assay [9], in assay [11] and in assay [15] was “inactive” throughout. For the same molecule, the Potency was 30.6 µM (active) in assay [10]; 54.5 µM (active) in [14]; “inactive and 43.3 µM (active)” in [16].

Consider `CN1CCN(C(=O)O[C@H]2c3nccnc3C(=O)N2c2ccc(Cl)cn2)CC1`, for which the call in assay [1], in assay [2], in [3], in [4], in [5] and in [6] was inactive. In addition, the call in [7] and in assay [8] was inactive. Moreover, the Potency result in assay [9], in [16], in assay [11] and in [15] was “inactive” each time.

For the molecule `CC(C)(C)OC(=O)c1ncn2c1[C@@H]1CCCN1C(=O)c1c(Br)cccc1-2`, the molecule was called inactive in assay [1], in assay [2], in [3], in [4], in assay [5] and in [6]. Further, the molecule was called inactive in assay [7] and in assay [8]. Besides, the Potency entry in [9], in [11] and in [15] was “inactive” throughout. The Potency in assay [10] is 26.6 µM (active).

With `Cc1ccccc1CO[C@@H]1C[C@@]2(C(C)C)CC[C@]1(C)O2`, the call in [1], in [2], in assay [3], in assay [4], in assay [5] and in assay [6] was inactive. In addition, the call in assay [7], in assay [8] and in assay [20] was inactive. For the same molecule, the Potency result in assay [9], in assay [19], in assay [12] and in assay [15] was “inactive” in each case. For the same molecule, the Potency is 48.6 µM (active) in assay [14] and 54.5 µM (active) in assay [16].

Take `COC(=O)COc1ccc(Cl)cc1Cl`: the molecule was called inactive in [1], in [2], in [3], in assay [4], in assay [5] and in [6]. Also, the outcome in assay [7] and in [8] was inactive. Further, the Potency result in assay [9], in [14], in assay [16] and in [15] was “inactive” each time.

Regarding `OC(c1ccc(F)cc1)(c1cncnc1)c1ccccc1Cl` (stereo not given), the molecule was classed as inactive in [1], in [2], in assay [3], in assay [4], in assay [5] and in assay [6]. Besides, the molecule was classed as inactive in assay [7] and in assay [8]. Besides, the Potency result in assay [9] and in [15] was “inactive” each time. Further, the Potency in assay [14] was 30.6 µM (active); in [16] it was 61.1 µM (active).

`c1cc2c(c(N3CCNCC3)c1)OCCO2`: the molecule was called inactive in [1], in [3], in [4], in assay [5], in assay [6] and in [7]. Also, the molecule was classed as inactive in assay [8], in assay [17], in assay [20] and in assay [13]. For the same molecule, the Potency entry in assay [18], in assay [9], in assay [10], in [14], in assay [16] and in assay [19] was “inactive” throughout. The Potency entry in [12] and in assay [15] was “inactive” each time.

With `OC(Cn1cncn1)(c1ccc(F)cc1)c1ccccc1F` (stereo not given), the call in assay [1], in assay [2], in [3], in [4], in [5] and in assay [6] was inactive. Besides, the molecule was classed as inactive in assay [7] and in [8]. Moreover, the Potency result in assay [9], in assay [11] and in [15] was “inactive” throughout.
